PubChem BioAssay (NCATS)
Results filed as inconclusive are left out. Active and inactive are the calls of the source. The call rests on the fitted dose curve; in most records, active means well fitted cell-killing curve with a large enough effect; inconclusive means small, poorly fitted or top-dose-only effect; inactive means flat fitted curve, though single readings scatter.

experiment: Cell Viability - LYMP2-016 (AID 984); settings: LYMP2-016 lymphoblastoid cell viability, qHTS; series mostly up to 92.2 µM; activity change, negative = cytotoxicity: at the top concentration; further: nearly all actives have a fitted effect of over 55% in size
Excerpt: NIH Chemical Genomics Center [NCGC]
NIH Molecular Libraries Screening Centers Network [MLSCN]
National Institutes of Environmental Health Sciences [NIEHS]
National Toxicology Program [NTP]
We have developed a 1536-well cell-based assay for quantitative high throughput screening (qHTS) against a number of cell lines to determine in vitro cytotoxicity of small molecules. This particular assay uses a human lymphoblastoid cell line (LYMP2-016) purchased from Coriell Institute for Medical Research.
NCGC Assay Protocol Summary:
The CellTiter-Glo luminescent cell viability assay (Promega) is a homogeneous method to measure the number of viable cells in culture. The end point readout of this assay is based on quantitation of intracellular ATP, an indicator of metabolic activity, using the luciferase reaction. Luciferase catalyzes the oxidation of beetle Luciferin to oxyluciferin and light in the presence of ATP. The luminescent signal is proportional to amount of ATP present.
Using the CellTiter-Glo luminescent cell viability assay, the amount of cellular ATP was measured in the lymphoblastoid cell line with complete culture medium following compound treatment for 24 hours. The assay was performed in opaque white Kalypsys 1536-well plates. In the screen, tetraoctylammonium bromide was used as positive control. Library compounds were measured for their ability to cause acute toxicity in the cell line, as reflected by a decrease in intracellular ATP levels, in a concentration-dependent manner. […] AC50 values were determined from concentration-response data modeled with the standard Hill equation.
qHTS protocol for CellTiter Glo lymphoblastoid cellular assay
[Step] [Parameter] [Value] [Description]
1. Reagent; 5 uL; 2500 lymphoblastoid cells/well
2. Time; 5 hr; 37 C incubation
4. Controls; 23 nL; Tetraoctylammonium bromide 6.4pM to 92 uM
5. Time; 24 hr; 37 C incubation
6. Reagent; 5 uL; CellTiter Glo reagent
7. Time; 30 min; Room Temperature
8. Detection; Luminescence; Viewlux plate reader
Keywords: cell viability, cytotoxicity, lymphoblastoid cell line, luminescence, NTPHTS, NTPHTS_NCGC, NIEHS, DSSTox, MLSMR, MLSCN, NIH Roadmap, qHTS, NCGC
On the % scale 0 is the no-effect control and ±100 the full control effect.

Structure (SMILES) | activity change, negative = cytotoxicity
CN=C=O | -1.28% (inactive)
CN(C)C(=O)Nc1cccc(C(F)(F)F)c1 | 0.577% (inactive)
CCCBr | -0.768% (inactive)
CC(=O)[O-].CC(=O)[O-].CC(=O)[O-].[Cr+3] | -6.19% (inactive)
ClCCOCOCCCl | -3.72% (inactive)
Oc1ccc(Cl)c(Cl)c1 | -2.21% (inactive)
CC(C)C#N | -3.43% (inactive)
Cc1ccc(N)c(C)c1 | -2.76% (inactive)
CC(Cl)(Cl)Cl | -6.8% (inactive)
Cc1cc(C)cc(OP(=O)(Oc2cc(C)cc(C)c2)Oc2cc(C)cc(C)c2)c1 | -8.81% (inactive)
ClC(Cl)Br | -2.53% (inactive)
Cc1ccc([N+](=O)[O-])cc1 | -2.62% (inactive)
CC(C)CON=O | 0.583% (inactive)
C=C(Cl)CSC(=S)N(CC)CC | -24.7% (inactive)
N#CC(Br)Br | -31.9% (inactive)
Cc1ccc(OP(=O)(Oc2ccc(C)cc2)Oc2ccc(C)cc2)cc1 | 0.174% (inactive)
CC(C)OS(C)(=O)=O | -13.6% (inactive)
ClCCBr | -3.95% (inactive)
C(CCOCC1CO1)COCC1CO1 (stereo not given) | -19.3% (inactive)
ClCC(Cl)Cl | 2.94% (inactive)

Structure (SMILES) | activity change, negative = cytotoxicity
ClCCOCCCl | -2.67% (inactive)
CCNCC | -5.68% (inactive)
O=[N+]([O-])c1c(Cl)c(Cl)c(Cl)c(Cl)c1Cl | -2.36% (inactive)
CCOP(=O)(OCC)OCC | -10.7% (inactive)
CCCCOCC1CO1 (stereo not given) | -13.1% (inactive)
Oc1cc(Cl)ccc1Cl | -6.87% (inactive)
Cc1cccc(C)c1N | -0.557% (inactive)
CCBr | -5.95% (inactive)
Nc1c(Cl)cc([N+](=O)[O-])cc1Cl | -11.5% (inactive)
C=COC(C)=O | -7.75% (inactive)
CC(C)Br | 1.89% (inactive)
CCOP(=S)(OCC)Oc1nc(Cl)c(Cl)cc1Cl | -3.82% (inactive)
Clc1ccc(Cl)c(Cl)c1 | 0.905% (inactive)
O=[N+]([O-])c1ccccc1-c1ccccc1 | -0.587% (inactive)
O=C(O)c1cc(Cl)ccc1Cl | -3.09% (inactive)
C=CCCC#N | -0.673% (inactive)
Oc1cc(Cl)c(Cl)c(Cl)c1Cl | -18.5% (inactive)
O=S(=O)(Cl)c1ccccc1 | -5.43% (inactive)
Cc1ccc2c(C)cccc2c1 | -6.72% (inactive)
Clc1cccc(Cl)c1 | -3.8% (inactive)
